# Assay results from ChEMBL document CHEMBL1201862, “PubChem BioAssay data set” (2004).
# Out of some 53,000 sequences screened, about 5,500 (10%) were called active. Cut-off read from the data, not from the text of the source: active = GI50 up to about 1.1 µM and inactive = higher. Only a selection was taken, and actives are over-represented in it overall. Potency and affinity values are given separately.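 Assay format: 96-well plates, 48-hour exposure. Abbreviation: GI50, concentration required for 50% inhibition of growth.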
# System: HL-60
# Experiment: NCI tumour cell line growth inhibition, 48 h
row,Substance,GI50
1,"ACRIFLAVINE HYDROCHLORIDE, CHEMBL5219995",0.333 µM
2,"cis-Bis[[(trimethylsilyl)methyl]amino]tetrachloroplatinum(IV), CHEMBL2146191",1.76 µM
3,"[Bis(aminomethyl)tetramethylenesilane]tetrachloropaltinum(IV), CHEMBL2146189",0.115 µM
4,"[Bis(aminomethyl)ethylmethylsilane]tetrachloroplatinum(IV), CHEMBL2146192",0.156 µM
5,"[Bis(aminomethyl)dimethylsilane]tetrachloroplatinum(IV), CHEMBL2146190",0.248 µM
6,"CISPLATIN, CHEMBL11359",0.542 µM
7,"mu-(1,7-nanodiamine-N,N')bis-(cis-aminedichloroplatimum (II)), CHEMBL2146215",1.64 µM
8,"[Bis(aminomethyl)diethylsilane]tetrachloroplatinum(IV), CHEMBL2146203",0.0912 µM
9,"[Bis(aminomethyl)pentamethylenesilane]tetrachloropaltinum(IV), CHEMBL2146204",0.0566 µM
10,"[Bis(aminomethyl)tetramethylenesilane]dichloropaltinum(II), CHEMBL2146205",1.57 µM
11,"[Bis(aminomethyl)dimethylsilane]dichloroplatinum (II), CHEMBL2146201",1.3 µM
12,"[Bis(aminomethyl)pentamethylenesilane]dichloropaltinum(II), CHEMBL2146202",0.0513 µM
